# Reference: ChEMBL document CHEMBL3988442, “University of Dundee, Small-Polar-MMV Screening Library” (2021)
# Hit rate of the full screen: of about 48,000 compounds, about 13,000 (27%) showed an effect of 50% or more. Some of the results follow.
# Tested on: Wolbachia pipientis
# Experiment: Anti-Wolbachia Cell-Based Screen
# Type: functional
# Set-up: scale not given: in the data most compounds retested in dose-response had high values
# Conditions: 5 µM
row,Structure (SMILES),Percent Effect
1,CN(CC(N)=O)Cc1ccc(F)cc1Cl,-24.21%
2,NC(=O)Cn1ccnc1C1CCCN(Cc2ccccc2OC(F)F)C1 (stereo not drawn),-1.119%
3,O=C(COCCc1ccccc1)N1CCCC(n2cccn2)C1 (stereo not drawn),5.674%
4,c1cncc(-c2ccc3c(c2)C2(CCNCC2)CC3)c1,1.24%
5,O=c1[nH]nc2n1CCN(S(=O)(=O)c1ccccc1Cl)C2,-39.65%
6,CCc1ccccc1NC(=O)NCc1nnc(SC)n1C,130.1%
7,CCOc1ccc(C(=O)N2CCCC(n3ccnc3C)C2)cc1OC (stereo not drawn),91.57%
8,Fc1ccc(CN2CCCC2Cn2cccn2)c2ncccc12 (stereo not drawn),-3.711%
9,Cc1nc(CNC(=O)Nc2ccc3c(c2)CCCN3C)sc1C,18.83%
10,CC(c1ncc(C(C)(C)C)o1)N1CCN(Cc2ccncc2)CC1 (stereo not drawn),-8.967%
11,CSc1ccc(C2CC(=O)Nc3c2c(=O)[nH]c2ncnn32)cc1 (stereo not drawn),-5.097%
12,CCS(=O)(=O)NC[C@]12COC[C@H]1CN(Cc1sccc1C)C2.O=C(O)C(F)(F)F,-13.08%
13,COCC(O)CN(C)C(=O)NC1CCN(Cc2ccccn2)CC1 (stereo not drawn),9.175%
14,Cn1nccc1C(=O)N1CCN(C(=O)C2CCC2)[C@@H]2CS(=O)(=O)C[C@@H]21,-1.449%
15,O=C(Cc1ccsc1)N1CCC2(CCCN(CC3CCOCC3)C2)C1 (stereo not drawn),-0.5355%
16,CCOCc1ncn2c1CN(C(=O)Nc1cccc(F)c1)CC2,101.4%
17,O=C(O)C(F)(F)F.O=S(=O)(C1CC1)N1C[C@@H]2CN(Cc3ccoc3)CCO[C@@H]2C1,10.49%
18,Cc1ccc(C(=O)N2CC(=O)N(Cc3cccs3)CC(O)C2)cc1 (stereo not drawn),76.19%
19,O=C(N[C@@H]1CCN(c2ncc(Cl)cc2Cl)C[C@H]1O)c1cnccn1,-4.452%
20,Cc1cc(CN2CCC3(CC2)CC(C(=O)O)N(C(=O)C2CC2)C3)oc1C (stereo not drawn),-10.16%
21,CCCN1CCCn2nc(CNC(=O)CC3CCS(=O)(=O)C3)cc2C1 (stereo not drawn),-3.917%
22,Cl.FC(F)Oc1ccc(CNCc2cc(Cl)c3c(c2)OCO3)cc1,-3.122%
23,CN1CCC(c2cc(C(F)(F)F)n3ccnc3n2)CC1,137.1%
24,Cn1ccc(C(=O)N2CCc3[nH]nc(Nc4ccccc4)c3C2)n1,131.4%
25,CSCc1cccc(S(=O)(=O)N2CCSCC2)c1,9.116%
26,CC(=O)c1c(N(C)C)ccnc1C(F)(F)F,-9.795%
27,COc1cc(CN2CCCC2)ccc1OC12CCCN(CC1)C2 (stereo not drawn),119.4%

row,Structure (SMILES),Percent Effect
1,CC(=O)N[C@@H]1CN(C(=O)c2csc(C(C)C)n2)C[C@H]1C(C)C,-24.56%
2,O=C(C1CCCN(CCc2ccc3c(c2)CCO3)C1)N1CCCC1 (stereo not drawn),96.85%
3,CCCN(CCc1ccccn1)C(=O)Cn1cnnn1,104.6%
4,Cc1cccc(N2CCC3(CCCN3Cc3cn(C)nc3C)CC2)n1,-1.763%
5,Br.Cn1nccc1CN1CCOC(c2cccc(-c3cncnc3)n2)C1 (stereo not drawn),91.95%
6,CCc1cnccc1C(=O)NC1CCN(Cc2ccccc2F)CC1,94.68%
7,CC(=O)N(CCc1ccccc1)CC(=O)NC(C)(C)C#N,-33.05%
8,Cc1ccsc1CCNC(=O)CCC1CCCCN1C (stereo not drawn),3.946%
9,COc1ccc(C(=O)N2CCC(c3nccn3C(C)C)CC2)cc1OC,-4.969%
10,CCS(=O)(=O)N1C[C@@H](c2nnc(C)o2)C[C@H]2OCC[C@H]21,1.952%
11,Cc1nnc(CNC(=O)[C@@H]2C[C@H](NC(=O)C(C)(C)C)CN2C)[nH]1,-6.748%
12,CCN1CCN(c2ccc(F)cc2C(C)NCc2cscn2)CC1 (stereo not drawn),16.44%
13,CN1CCc2[nH]nc(C(=O)N3CCC4(CCCO4)CC3)c2C1,17.17%
14,CCOc1ccc(-c2nc(C(=O)NCC3CCOC3)cs2)cc1 (stereo not drawn),120.1%
15,COC(=O)C(NC(=O)COC1CCCCC1)c1ccccc1 (stereo not drawn),3.192%
16,Cn1ccnc(Nc2ccc3c(c2)CCN3C(=O)c2ccoc2)c1=O,61.04%
17,CCOCC(=O)N(Cc1ccccn1)Cc1ccccc1C,-6.914%
18,COc1cccc(CN(C)C(C)c2ccco2)c1OCCn1ccnc1 (stereo not drawn),-0.9941%
19,CC1CCCN(c2ccccc2OCC(=O)N2CCOCC2)C1 (stereo not drawn),-4.736%
20,O=C(CN1CCN(CCO)CC1)NCCc1c(F)cccc1F,0.9837%
21,CC(COc1ccccc1)NCc1nncn1C1CCCCC1 (stereo not drawn),-38.9%
22,O=C1CO[C@H]2CN(S(=O)(=O)c3ccccc3)C[C@H]2N1Cc1ccccc1,-0.9845%
23,Cc1ccc(C(=O)NCCCNS(C)(=O)=O)cc1C,117.8%
24,Cc1cccc(C(=O)N2CCc3ncnc(C4CCOC4)c3CC2)n1.O=C(O)C(F)(F)F (stereo not drawn),-11.48%
25,CCn1nc2nc(SCC(=O)O)cc(C(F)F)c2c1C,86.56%
26,Cc1ccc(-c2cn3c(n2)CO[C@@H](CNCc2nccs2)C3)cc1,-9.469%
